In the supplement of paper PMC11732987, “Enantioselective OTUD7B fragment discovery through chemoproteomics screening and high-throughput optimisation” (Communications Chemistry, 2025):

Legend:
Test in all cases: log2 ratio of Biotin-Ahx-Ub-VS probe labelling (fragment/DMSO); higher = less target engagement (more negative = stronger competition), active = hit call of the paper (q ≤ 0.05, log2 ratio ≤ -1)
Conditions in all cases: compound concentration: 200 uM; treatment time: 3 h
USP19 = target: T1, USP19 (UniProt O94966)
T1 sequence (whole entry): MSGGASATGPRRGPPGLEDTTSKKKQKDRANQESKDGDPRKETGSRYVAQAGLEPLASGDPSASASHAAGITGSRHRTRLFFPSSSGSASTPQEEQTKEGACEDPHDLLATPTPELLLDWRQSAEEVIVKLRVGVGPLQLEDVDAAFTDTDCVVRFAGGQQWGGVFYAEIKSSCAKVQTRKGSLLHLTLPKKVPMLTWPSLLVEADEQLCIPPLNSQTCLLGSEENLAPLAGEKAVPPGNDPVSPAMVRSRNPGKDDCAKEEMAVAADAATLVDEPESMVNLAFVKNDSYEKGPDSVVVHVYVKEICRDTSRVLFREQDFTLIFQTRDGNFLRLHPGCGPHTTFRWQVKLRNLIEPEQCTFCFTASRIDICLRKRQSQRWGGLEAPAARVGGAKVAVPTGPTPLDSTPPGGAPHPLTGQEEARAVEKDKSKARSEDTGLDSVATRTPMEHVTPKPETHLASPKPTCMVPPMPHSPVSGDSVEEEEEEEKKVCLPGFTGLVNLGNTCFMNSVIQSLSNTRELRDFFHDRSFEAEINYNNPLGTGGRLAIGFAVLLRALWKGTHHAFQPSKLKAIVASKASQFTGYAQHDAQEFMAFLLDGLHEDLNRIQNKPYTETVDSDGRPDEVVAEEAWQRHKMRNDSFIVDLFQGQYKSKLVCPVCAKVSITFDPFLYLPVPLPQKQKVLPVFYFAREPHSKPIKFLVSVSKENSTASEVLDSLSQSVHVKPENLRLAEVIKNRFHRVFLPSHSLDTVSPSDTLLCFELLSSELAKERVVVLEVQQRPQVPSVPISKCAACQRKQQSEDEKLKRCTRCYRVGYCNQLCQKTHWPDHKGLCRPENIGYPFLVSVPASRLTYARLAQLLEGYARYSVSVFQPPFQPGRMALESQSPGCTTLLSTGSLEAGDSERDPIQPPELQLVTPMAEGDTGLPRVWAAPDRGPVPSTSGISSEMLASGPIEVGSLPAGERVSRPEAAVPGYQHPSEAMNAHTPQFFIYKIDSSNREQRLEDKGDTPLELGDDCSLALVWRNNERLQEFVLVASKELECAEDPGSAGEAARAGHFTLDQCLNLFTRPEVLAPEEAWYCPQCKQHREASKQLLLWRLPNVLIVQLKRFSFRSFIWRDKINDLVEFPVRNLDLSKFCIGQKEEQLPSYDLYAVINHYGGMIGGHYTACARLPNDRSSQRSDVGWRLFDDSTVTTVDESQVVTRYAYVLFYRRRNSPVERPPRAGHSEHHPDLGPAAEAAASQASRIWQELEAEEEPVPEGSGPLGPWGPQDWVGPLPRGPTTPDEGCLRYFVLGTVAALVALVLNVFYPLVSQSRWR
Summary of the method: (§1)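 Average log2 ratios of fragment over vehicle were obtained by unpaired t-test from global-median-normalised Spectronaut label-free quantities. Proteins with ≥2 unique peptides were included. HEK293T lysate (495 µg per sample) was treated in triplicate with fragment at 200 µM or vehicle for 3 h, then with Biotin-Ahx-Ub-VS at 0.5 µM final for 1 h, and labelled DUBs were NeutrAvidin-enriched and run by diaPASEF LC-MS/MS.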

USP22 = target: T2, USP22 (UniProt Q9UPT9)
T2 sequence (whole entry): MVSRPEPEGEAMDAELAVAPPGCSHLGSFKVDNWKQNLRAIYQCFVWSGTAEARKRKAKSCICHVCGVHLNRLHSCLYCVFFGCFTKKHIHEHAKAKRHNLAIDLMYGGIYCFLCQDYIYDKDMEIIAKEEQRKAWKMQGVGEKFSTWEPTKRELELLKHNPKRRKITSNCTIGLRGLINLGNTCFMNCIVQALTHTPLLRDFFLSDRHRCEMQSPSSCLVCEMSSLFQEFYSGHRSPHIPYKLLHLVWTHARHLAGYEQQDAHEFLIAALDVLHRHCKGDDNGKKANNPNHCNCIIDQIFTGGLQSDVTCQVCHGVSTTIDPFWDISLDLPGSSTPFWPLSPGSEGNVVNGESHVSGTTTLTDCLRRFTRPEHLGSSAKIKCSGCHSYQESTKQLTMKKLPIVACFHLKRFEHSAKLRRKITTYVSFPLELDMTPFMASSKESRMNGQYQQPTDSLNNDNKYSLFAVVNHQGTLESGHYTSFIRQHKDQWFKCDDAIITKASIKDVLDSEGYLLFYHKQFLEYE
Summary of the method: as §1

USP24 = USP24 (UniProt Q9UPU5)
Summary of the method: as §1

USP25 = target: T3, USP25 (UniProt Q9UHP3)
T3 sequence (whole entry): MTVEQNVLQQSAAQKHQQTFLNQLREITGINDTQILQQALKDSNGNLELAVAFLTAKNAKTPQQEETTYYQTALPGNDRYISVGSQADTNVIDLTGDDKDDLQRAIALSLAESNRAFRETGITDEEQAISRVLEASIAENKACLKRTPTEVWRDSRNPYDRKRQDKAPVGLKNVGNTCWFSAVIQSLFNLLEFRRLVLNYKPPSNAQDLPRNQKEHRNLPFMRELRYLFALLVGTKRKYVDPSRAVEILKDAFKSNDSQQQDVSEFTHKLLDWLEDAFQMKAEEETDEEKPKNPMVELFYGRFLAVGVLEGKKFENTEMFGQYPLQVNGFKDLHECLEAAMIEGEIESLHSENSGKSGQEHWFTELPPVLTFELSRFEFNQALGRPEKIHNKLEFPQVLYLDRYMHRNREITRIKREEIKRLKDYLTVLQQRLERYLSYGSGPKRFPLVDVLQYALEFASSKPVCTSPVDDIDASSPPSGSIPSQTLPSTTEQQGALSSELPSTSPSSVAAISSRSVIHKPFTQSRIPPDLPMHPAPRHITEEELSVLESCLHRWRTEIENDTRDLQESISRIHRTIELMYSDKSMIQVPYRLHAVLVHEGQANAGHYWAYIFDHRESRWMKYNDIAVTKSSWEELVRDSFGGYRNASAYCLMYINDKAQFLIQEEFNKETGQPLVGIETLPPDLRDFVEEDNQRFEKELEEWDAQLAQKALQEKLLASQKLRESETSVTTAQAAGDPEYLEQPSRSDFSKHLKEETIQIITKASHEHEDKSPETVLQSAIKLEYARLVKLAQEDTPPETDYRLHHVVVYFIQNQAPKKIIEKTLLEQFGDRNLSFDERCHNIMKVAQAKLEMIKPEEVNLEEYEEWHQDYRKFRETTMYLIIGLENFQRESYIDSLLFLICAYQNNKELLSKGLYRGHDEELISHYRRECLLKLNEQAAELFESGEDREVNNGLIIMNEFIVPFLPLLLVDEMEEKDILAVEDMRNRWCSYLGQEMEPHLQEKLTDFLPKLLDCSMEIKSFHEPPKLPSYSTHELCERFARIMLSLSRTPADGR
Summary of the method: as §1

USP28 = target: T4, USP28 (UniProt Q96RU2)
T4 sequence (whole entry): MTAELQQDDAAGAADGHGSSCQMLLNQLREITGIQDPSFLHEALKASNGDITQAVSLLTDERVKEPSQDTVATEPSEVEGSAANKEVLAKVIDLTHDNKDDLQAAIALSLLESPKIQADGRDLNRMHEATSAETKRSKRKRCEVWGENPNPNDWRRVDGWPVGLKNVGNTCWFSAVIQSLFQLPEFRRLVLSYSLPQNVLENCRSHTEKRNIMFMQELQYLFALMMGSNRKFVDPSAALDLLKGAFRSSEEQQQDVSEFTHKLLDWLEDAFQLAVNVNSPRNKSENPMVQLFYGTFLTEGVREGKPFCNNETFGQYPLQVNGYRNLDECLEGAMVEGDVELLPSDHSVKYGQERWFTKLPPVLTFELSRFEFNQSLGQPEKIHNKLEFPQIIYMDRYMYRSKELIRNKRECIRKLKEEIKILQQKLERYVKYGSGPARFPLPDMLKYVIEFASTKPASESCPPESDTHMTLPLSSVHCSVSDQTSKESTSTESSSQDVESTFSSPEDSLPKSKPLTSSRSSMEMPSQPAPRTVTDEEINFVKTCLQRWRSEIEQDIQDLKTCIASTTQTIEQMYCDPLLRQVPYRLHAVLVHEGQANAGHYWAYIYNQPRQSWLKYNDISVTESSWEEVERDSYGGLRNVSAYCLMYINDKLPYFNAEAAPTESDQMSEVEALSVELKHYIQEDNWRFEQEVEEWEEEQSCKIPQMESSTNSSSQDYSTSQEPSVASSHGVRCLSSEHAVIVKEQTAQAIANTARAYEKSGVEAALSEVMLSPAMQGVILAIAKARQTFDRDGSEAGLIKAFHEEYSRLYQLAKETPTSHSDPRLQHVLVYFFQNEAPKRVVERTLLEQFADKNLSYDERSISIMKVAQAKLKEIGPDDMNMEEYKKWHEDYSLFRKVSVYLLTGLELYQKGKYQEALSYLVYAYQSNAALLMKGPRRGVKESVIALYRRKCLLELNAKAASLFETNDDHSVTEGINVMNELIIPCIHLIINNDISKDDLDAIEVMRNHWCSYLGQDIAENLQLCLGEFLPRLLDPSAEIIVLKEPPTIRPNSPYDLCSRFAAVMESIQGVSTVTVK
Summary of the method: as §1

Measured: log2 ratio of Biotin-Ahx-Ub-VS probe labelling

USP24, sequence (Q9UPU5 whole entry): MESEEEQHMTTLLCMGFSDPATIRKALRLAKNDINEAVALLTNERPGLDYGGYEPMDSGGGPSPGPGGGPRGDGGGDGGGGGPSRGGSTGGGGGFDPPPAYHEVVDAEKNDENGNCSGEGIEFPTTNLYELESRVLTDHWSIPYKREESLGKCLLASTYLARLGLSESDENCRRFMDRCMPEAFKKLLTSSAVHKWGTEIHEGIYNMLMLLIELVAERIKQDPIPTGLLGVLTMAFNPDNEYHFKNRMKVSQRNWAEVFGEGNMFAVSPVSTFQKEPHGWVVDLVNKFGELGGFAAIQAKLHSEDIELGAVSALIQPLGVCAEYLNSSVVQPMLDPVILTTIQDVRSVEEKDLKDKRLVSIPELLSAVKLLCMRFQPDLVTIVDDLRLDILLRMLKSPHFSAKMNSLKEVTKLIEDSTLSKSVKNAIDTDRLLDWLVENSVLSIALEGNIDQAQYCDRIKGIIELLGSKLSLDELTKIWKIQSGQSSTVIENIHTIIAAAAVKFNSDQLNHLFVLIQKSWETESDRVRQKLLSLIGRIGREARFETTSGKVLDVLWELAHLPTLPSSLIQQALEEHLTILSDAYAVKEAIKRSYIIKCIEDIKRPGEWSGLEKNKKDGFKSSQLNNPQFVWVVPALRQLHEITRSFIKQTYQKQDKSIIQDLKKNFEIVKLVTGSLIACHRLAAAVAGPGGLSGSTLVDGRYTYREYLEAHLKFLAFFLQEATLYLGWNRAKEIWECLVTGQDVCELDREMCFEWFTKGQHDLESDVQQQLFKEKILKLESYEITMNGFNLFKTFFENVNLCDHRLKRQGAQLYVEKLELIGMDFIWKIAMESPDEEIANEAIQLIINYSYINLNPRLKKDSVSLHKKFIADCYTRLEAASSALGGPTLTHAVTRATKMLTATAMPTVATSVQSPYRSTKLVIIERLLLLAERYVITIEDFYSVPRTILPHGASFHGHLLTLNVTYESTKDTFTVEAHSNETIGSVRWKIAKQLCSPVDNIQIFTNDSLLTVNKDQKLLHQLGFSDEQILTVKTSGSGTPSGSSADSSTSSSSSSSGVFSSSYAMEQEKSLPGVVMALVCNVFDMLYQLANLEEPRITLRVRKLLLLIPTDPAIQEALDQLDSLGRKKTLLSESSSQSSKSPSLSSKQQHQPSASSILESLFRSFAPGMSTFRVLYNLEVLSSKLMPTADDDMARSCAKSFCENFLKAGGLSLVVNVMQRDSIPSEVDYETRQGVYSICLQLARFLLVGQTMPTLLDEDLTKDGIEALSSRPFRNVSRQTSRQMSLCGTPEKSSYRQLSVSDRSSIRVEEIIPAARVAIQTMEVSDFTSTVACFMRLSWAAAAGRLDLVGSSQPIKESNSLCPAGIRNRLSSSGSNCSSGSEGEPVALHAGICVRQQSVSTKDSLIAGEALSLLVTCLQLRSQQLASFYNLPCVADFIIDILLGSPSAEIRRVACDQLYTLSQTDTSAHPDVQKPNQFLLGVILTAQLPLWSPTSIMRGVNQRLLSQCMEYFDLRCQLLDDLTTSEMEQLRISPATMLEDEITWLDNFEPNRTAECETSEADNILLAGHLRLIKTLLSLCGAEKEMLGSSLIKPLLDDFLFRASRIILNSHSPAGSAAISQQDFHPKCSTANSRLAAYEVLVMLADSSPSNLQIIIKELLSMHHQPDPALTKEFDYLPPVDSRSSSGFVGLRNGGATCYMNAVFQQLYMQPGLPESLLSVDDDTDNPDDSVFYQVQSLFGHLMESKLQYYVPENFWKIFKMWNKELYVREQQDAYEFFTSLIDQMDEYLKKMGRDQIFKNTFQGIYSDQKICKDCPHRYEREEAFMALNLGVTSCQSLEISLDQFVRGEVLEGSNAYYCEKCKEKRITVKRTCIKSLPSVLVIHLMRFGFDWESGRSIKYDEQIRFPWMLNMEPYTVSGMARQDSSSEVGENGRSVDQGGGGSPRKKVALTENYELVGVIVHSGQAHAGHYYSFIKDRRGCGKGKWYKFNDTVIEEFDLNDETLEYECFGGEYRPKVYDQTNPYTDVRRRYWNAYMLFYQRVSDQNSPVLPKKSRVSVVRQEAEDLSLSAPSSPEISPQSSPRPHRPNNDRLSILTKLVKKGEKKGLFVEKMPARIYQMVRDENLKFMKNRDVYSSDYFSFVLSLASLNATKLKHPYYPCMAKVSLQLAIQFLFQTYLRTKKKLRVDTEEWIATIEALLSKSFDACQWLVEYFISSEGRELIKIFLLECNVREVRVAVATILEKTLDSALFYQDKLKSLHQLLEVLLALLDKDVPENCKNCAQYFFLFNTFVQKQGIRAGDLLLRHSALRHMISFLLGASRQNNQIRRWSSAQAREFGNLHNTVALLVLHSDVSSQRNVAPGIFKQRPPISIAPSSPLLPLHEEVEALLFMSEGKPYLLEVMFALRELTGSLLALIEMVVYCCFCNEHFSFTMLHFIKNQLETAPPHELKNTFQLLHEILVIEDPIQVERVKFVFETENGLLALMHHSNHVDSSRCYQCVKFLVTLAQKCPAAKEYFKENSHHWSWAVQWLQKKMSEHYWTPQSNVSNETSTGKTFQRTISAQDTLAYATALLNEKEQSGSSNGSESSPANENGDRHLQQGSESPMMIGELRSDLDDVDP

Cc1cccc(NC(=O)[C@@H]2CCCN2C(=O)CCl)n1
inactive: USP19 -0.349 | USP22 -0.038 | USP24 -0.45 | USP25 -0.327 | USP28 -0.61
